Results: PubChem BioAssay (NCATS)
Where “and” joins values, the source holds several entries; their conditions need not be identical. Equal entries are not always repeated. Inconclusive results are not listed. A call without a number means that no potency is given here. Calls of active or inactive are those of the source. Calls come from the whole dose curve; as a rule, active = well fitted curve in the direction sought with a large enough effect; inconclusive = small, poorly fitted or top-dose-only effect, or another doubt; inactive = no such curve, though single readings can be large; an effect the other way counts as inactive or inconclusive.

Tests used:
[1] = qHTS for Inhibitors of Ubiquitin-specific Protease USP2a Using CHOP2 as the Reporter: K633 Counterscreen (AID 652168); note: series mostly up to about 57 µM
Procedure, shortened: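 Cell-free interference counterscreen without USP2a: compounds pinned into enzyme-free buffer (20 mM Tris pH 8, 2 mM beta-mercaptoethanol, 0.05% Chaps), then DiUb K48-4IQF substrate added (100 nM stock); fluorescence read kinetically, Ex 525/Em 598.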

[2] = molecular target: Ubiquitin carboxyl-terminal hydrolase 2 (Homo sapiens) (UniProt O75604); assay: qHTS for Inhibitors of Ubiquitin-specific Protease USP2a Using CHOP2 as the Reporter: K484 Substrate (AID 652173);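 note: cleavage of internally quenched K48 di-ubiquitin substrate measured as rising fluorescence over time; nearly all actives have a fitted effect of over 70% in size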; note: potency is the fitted concentration of half-maximal effect
Procedure, shortened: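 USP2 (dispensed at 5 nM) was pinned with compounds, then DiUb K48 internally quenched fluorescent substrate (dispensed at 100 nM) was added. The buffer was 20 mM Tris pH 8, 2 mM beta-mercaptoethanol and 0.05% CHAPS. Cleavage was read kinetically as rising fluorescence, Ex 525/Em 598.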

[3] = molecular target: Calcium and integrin-binding protein 1 (Homo sapiens) (UniProt Q99828); assay: Primary qHTS for Identification of Calcium Integrin Binding Protein 1 (CIB1) Competitor (AID 1508620);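 note: GST tagged CIB1 binding a fluorescein labelled alphaIIb integrin peptide tracer; top concentration of the series differs between compounds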
Procedure, shortened: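 Fluorescence polarization competition: CIB1-GST (1 uM final) preincubated with compound 15 min at room temperature, then FITC-labeled alphaIIb peptide (100 nM final) added for another 15 min. Polarization read at Ex 480/Em 540.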

[4] = qHTS for Inhibitors of Ubiquitin-specific Protease USP2a Using CHOP2 as the Reporter: Cytotox Assay (AID 652170); note: nearly all actives have a fitted effect of over 70% in size; note: potency is the fitted concentration of half-maximal effect
Procedure, shortened: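 HCT116 human colon cancer cells, 600 per well in DMEM with 10% FBS, exposed to compounds for 72 hr at 37 deg C. ATP measured by CellTiter-Glo luminescence, normalized to DMSO cells and no-cell background.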

Sequence of Calcium and integrin-binding protein 1 (Homo sapiens) (Q99828 whole entry, looked up): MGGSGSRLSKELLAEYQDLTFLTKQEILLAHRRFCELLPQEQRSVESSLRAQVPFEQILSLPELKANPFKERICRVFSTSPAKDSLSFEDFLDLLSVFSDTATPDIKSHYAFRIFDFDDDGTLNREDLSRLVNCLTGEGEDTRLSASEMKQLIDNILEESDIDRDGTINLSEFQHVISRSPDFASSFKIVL
Sequence of Ubiquitin carboxyl-terminal hydrolase 2 (Homo sapiens) (O75604 whole entry, looked up): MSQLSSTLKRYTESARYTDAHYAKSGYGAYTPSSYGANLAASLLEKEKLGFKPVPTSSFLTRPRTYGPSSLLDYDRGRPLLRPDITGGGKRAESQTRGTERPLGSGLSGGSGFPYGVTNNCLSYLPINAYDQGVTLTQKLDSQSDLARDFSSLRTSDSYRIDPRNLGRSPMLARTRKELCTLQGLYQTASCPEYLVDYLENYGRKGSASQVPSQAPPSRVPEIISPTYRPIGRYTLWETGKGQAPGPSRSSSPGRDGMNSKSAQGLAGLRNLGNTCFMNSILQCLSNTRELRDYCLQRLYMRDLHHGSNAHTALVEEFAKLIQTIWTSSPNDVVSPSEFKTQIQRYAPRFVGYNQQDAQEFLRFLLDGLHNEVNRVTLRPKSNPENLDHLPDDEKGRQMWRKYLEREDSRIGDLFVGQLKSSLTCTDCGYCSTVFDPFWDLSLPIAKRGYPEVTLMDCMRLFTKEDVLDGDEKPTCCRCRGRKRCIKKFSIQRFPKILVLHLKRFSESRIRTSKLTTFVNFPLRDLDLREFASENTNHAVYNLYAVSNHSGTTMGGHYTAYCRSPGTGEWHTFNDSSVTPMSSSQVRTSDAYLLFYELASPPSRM

| SMILES | outcome [1] | Potency [2] | Potency [3] | Potency [4] |
| --- | --- | --- | --- | --- |
| Cc1ccc(S(=O)(=O)Nc2cnccc2C(=O)Nc2nc(C3CCC3)cs2)cc1 | inactive | 17.2 µM (active) | inactive |  |
| Cc1ccc(S(=O)(=O)NCCC(=O)Nc2nc(-c3ccccc3)cs2)cc1 | inactive | 19.3 µM (active) | inactive |  |
| Cc1ccc(S(=O)(=O)Nc2ccccc2C(=O)Nc2nc(-c3ccccc3)cs2)cc1 | inactive | 1.72 µM (active) and 1.93 µM (active) | inactive | 14.8 µM (active) and 11.8 µM (active) |
| Cc1ccc(-c2csc(NC(=O)c3ccccc3NS(=O)(=O)c3ccc(C)cc3)n2)cc1 | inactive | 1.93 µM (active) | inactive | 16.6 µM (active) |
| CCOC(=O)c1csc(NC(=O)c2ccncc2NS(=O)(=O)c2ccc(C)cc2)n1 | inactive | 21.7 µM (active) | inactive | inactive |
| Cc1ccc(-c2cc(C(=O)O)c3cccc(C)c3n2)cc1C | inactive | inactive | inactive |  |
| Cc1ccc(NC(=O)c2ccncc2NS(=O)(=O)c2ccc(C)cc2)cc1 |  |  | inactive | inactive |
| COc1ccc(NC(=O)c2cc(-c3ccc(C)c(C)c3)nc3ccccc23)cc1 |  |  | inactive | inactive |
| Cc1ccc(S(=O)(=O)Nc2cc(F)c(F)cc2C(=O)Nc2nc(-c3ccccc3)cs2)cc1 | inactive | 0.863 µM (active) | inactive | 2.96 µM (active) |
| Cc1cccc2c(C(=O)O)cc(Cl)nc12 | inactive | inactive | inactive | inactive |
| O=C(Nc1nc(-c2ccccc2)cs1)c1cccc(NS(=O)(=O)c2nccs2)c1 | inactive | 17.2 µM (active) | inactive | inactive |
| O=C(Nc1ccc(S(=O)(=O)Nc2nccs2)cc1)c1cccc2ccccc12 | inactive | 24.3 µM (active) | inactive | inactive |
| O=S(=O)(Nc1nc(CN2CCOCC2)nc2sc3c(c12)CCCC3)c1ccc2ccccc2c1 | inactive | 24.3 µM (active) | inactive |  |
| CCNC(=O)C1CCC(C(=O)Nc2ccc([S+](=O)([O-])Nc3nccs3)cc2)CC1 (stereo not given) | inactive | inactive | inactive |  |
| Cc1ccc(S(=O)(=O)Nc2cnccc2C(=O)Nc2ccc(-c3nc4ccccc4[nH]3)cc2)cc1 | inactive | 2.17 µM (active) | inactive | inactive |
| Clc1nc(CN2CCOCC2)nc2sc3c(c12)CCC3 | inactive | inactive | inactive | inactive |
| Cc1ccc(-c2cc(C(=O)N3CCCCC3)c3ccccc3n2)cc1C | inactive | 24.3 µM (active) | inactive |  |
| O=S(=O)(Nc1ccc(S(=O)(=O)Nc2nccs2)cc1)c1ccc2ccccc2c1 |  |  | inactive | inactive |
| CCCCCC1CCC(C(=O)Nc2ccc(S(=O)(=O)Nc3nccs3)cc2)CC1 (stereo not given) | inactive | 4.32 µM (active) and 3.85 µM (active) | inactive |  |
| O=C(O)c1cccc(S(=O)(=O)Nc2nccs2)c1 |  | inactive | inactive | inactive |
| Cc1ccc(S(=O)(=O)Nc2ccccc2C(=O)Nc2ccc(-c3ccccc3)cc2)cc1 |  | 2.43 µM (active) | inactive | 13.2 µM (active) |
| Cc1ccc(-c2cc(C(=O)Nc3ccc(S(N)(=O)=O)cc3)c3ccccc3n2)cc1C |  | 7.69 µM (active) | inactive | inactive |
| O=C(Cc1ccc2ccccc2c1)Nc1ccc(S(=O)(=O)Nc2nccs2)cc1 |  | 12.2 µM (active) | inactive | inactive |
| CCS(=O)(=O)N1CCC(C(=O)Nc2ccc(S(=O)(=O)Nc3nccs3)cc2)CC1 |  |  | inactive | inactive |
| CCC1CCC(C(=O)Nc2ccc(S(=O)(=O)Nc3nccs3)cc2)CC1 (stereo not given) |  | 27.3 µM (active) | inactive | inactive |
| Cc1ccc(S(=O)(=O)Nc2cc(C(=O)Nc3nc(-c4ccccc4)cs3)ccc2Cl)cc1 |  | 2.17 µM (active) | inactive | inactive |
| Cc1ccc(-c2cc(C(=O)Nc3ncco3)c3ccccc3n2)cc1C |  | 3.06 µM (active) | inactive | 1.32 µM (active) |
| Cc1ccc(S(=O)(=O)N(C)c2ccccc2C(=O)Nc2nc(-c3ccccc3)cs2)cc1 |  | 6.11 µM (active) | inactive | inactive |
| Cc1ccc(-c2cc(C(=O)N(C)c3ccccc3)c3ccccc3n2)cc1C |  | 21.7 µM (active) | inactive | inactive |
| O=C(Nc1ccc(S(=O)(=O)Nc2nc(-c3ccccc3)cs2)cc1)c1ccc2ccccc2c1 |  | 2.43 µM (active) | inactive | inactive |
